Screens from PubChem BioAssay.
PostGolgi yeast: growth inhibition of a yeast mutant, post-Golgi transport screen; 98,000 compounds, 0.9% hits; inhibition, % at 10 µM; AID 739; post-Golgi transport phenotypic cell assay;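 further: yeast cells grown in 1536-well plates; yeast grown about 18 h at 30C before absorbance read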
CYP2C19 inh: inhibitors of human CYP2C19. P33261. CYP2C19 Supersomes, luciferin-H EGE luminescence, 30 min. inhibition, % at 5 µM. 96,000 compounds, 21% hits. AID 778;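 active means CYP2C19 inhibition above a set limit at 5 µM in the primary screen, cut at about 50% in these data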
CYP2C9 activ: increases human cytochrome P450 2C9 activity. recombinant CYP2C9, luciferin-H conversion, luminescence; stronger effect = higher value; factor 1 = untreated enzyme, 0 = blocked. activation factor at 5 µM. 96,000 compounds, 1.4% hits. P11712;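 active means activation factor of 2 or more for CYP2C9 at a 5 µM dose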
Target sequence (P11712 whole entry, looked up): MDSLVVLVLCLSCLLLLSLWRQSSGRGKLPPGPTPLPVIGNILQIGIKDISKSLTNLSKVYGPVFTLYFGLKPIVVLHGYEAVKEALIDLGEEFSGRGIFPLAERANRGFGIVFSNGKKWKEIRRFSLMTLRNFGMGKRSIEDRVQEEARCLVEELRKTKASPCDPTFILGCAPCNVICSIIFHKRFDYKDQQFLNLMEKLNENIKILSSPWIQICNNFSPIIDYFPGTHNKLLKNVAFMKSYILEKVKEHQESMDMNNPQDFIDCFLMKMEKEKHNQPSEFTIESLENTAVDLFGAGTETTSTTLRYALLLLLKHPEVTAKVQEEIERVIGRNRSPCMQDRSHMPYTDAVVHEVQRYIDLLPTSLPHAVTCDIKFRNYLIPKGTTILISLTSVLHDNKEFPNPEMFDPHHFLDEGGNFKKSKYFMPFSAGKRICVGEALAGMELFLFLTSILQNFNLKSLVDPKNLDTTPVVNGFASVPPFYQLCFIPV
CYP2C19 act: increases human CYP2C19 enzyme activity; recombinant CYP2C19, luciferin-H EGE luminescence; stronger effect = higher value; 0 = fully inhibited enzyme, 1 = untreated enzyme; AID 1025; 96,000 tested, under 10 active; activation factor at 5 µM;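 active means activation factor of at least 2 at 5 µM in the primary screen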
CYP2C9 inhib: inhibitors of human CYP2C9 | AID 777 | 96,000 compounds, 20% hits | CYP2C9 Supersomes, luciferin-H conversion, luminescence | inhibition, % at 5 µM;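 active means blocking of liver enzyme CYP2C9 beyond about 50% at 5 µM, limit read from the data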
PostGolgi ctrl: growth of the yeast control strain, post-Golgi counter-screen. AID 738. efflux-deficient yeast background strain, growth absorbance A615, 16 h. 98,000 compounds, 5% hits. inhibition, % at 10 µM
Numbers stand for hits; i = inactive; nt = no result given. The list is not random: actives were taken first. Their share in the collection is about 32%. Unless noted, no stated cut-off is given here; in the data, active means inhibition above about 30%; inactive means the rest.

SMILES	PostGolgi yeast	CYP2C19 inh	CYP2C9 activ	CYP2C19 act	CYP2C9 inhib	PostGolgi ctrl
CSCCC(NS(=O)(=O)c1ccc(Cl)cc1)C(=O)OCC(=O)NC12CC3CC(CC(C3)C1)C2 (stereo not drawn)	i	i	i	i	61	i
Cc1ccc(-c2cc(C(=O)Nc3ccc4c(c3)OCCO4)c3ccccc3n2)cc1	i	i	i	i	76.2	i
COc1ccc(Cl)cc1N(CC(=O)Nc1ccccc1C(=O)NCc1ccco1)S(C)(=O)=O	i	i	i	i	51	i
COc1ccc(-c2noc(COc3ccccc3OC)n2)cc1OC	i	78	i	i	i	i
O=C(NC(C(=O)O)c1ccccc1)c1ccccc1 (stereo not drawn)	i	i	i	i	i	i
COc1ccccc1NC(=O)C12CC3CC(C1)CC(c1ccc(C)cc1)(C3)C2	i	57	i	i	i	i
COC(=O)c1[nH]c2cc(OC)c(OC)cc2c1NC(=O)c1cccc(OC)c1	i	i	i	i	58.7	i
O=C1c2ccccc2C(=O)N1OCc1ccccc1	i	56	i	i	i	i
CCC(=O)Nc1ccc(OC)cc1OC	i	i	i	i	i	i
CCOC(=O)N1CCN(S(=O)(=O)c2cccc3nonc23)CC1	i	81.9	i	i	70.7	i
COc1cccc(NC(=O)c2cccnc2)c1	i	i	i	i	i	i
CCCCNC(=O)COC(=O)c1cc(F)c(F)cc1Cl	i	nt	nt	nt	nt	i
COCCNC(=O)COc1ccc(Br)cc1Cl	i	i	i	i	i	i
CCOCCn1c(N2CCN(c3ccc(OC)cc3)CC2)nc2c1c(=O)[nH]c(=O)n2C	i	i	i	i	i	i
Cc1cccc(Oc2ncc(-c3ccc(Cl)cc3)cn2)c1	i	i	i	i	i	i
CN1C(=O)CSc2ccc(NC(=O)Nc3ccccn3)cc21	i	i	i	i	i	i
C=CCn1c(SCCOc2ccccc2)nnc1C(C)NC(=O)c1ccccc1 (stereo not drawn)	i	i	i	i	i	i
CCCC(=O)Nc1cc(-c2nn(C)c(=O)c3ccccc23)ccc1N1CCOCC1	i	i	i	i	i	i
CN(C)NC(=S)Nc1ccc(Cl)cc1	i	91	i	i	i	i
CC(C)(C)n1nc(-c2ccc(F)cc2)c2c(N)ncnc21	i	i	i	i	i	57
CCOC(=O)c1ccccc1NC(=O)CSc1nnc(Cc2cccn2C)n1-c1ccc(C)cc1	i	56.2	i	i	88.9	i
O=C(NCc1cccc(C(F)(F)F)c1)C1CCN(c2ncccn2)CC1	i	i	i	i	67	i
O=P(OC1CCCCC1)(OC1CCCCC1)C(O)c1ccc(Cl)cc1Cl (stereo not drawn)	i	i	i	i	i	i
O=C(NCC(c1cccnc1)N1CCN(c2ccccc2F)CC1)OCc1ccccc1 (stereo not drawn)	i	91	i	i	94	i
CCCC(C)NS(=O)(=O)c1ccc(OC)c(C)c1 (stereo not drawn)	i	81.2	i	i	i	i
SMILES	PostGolgi yeast	CYP2C19 inh	CYP2C9 activ	CYP2C19 act	CYP2C9 inhib	PostGolgi ctrl
Nc1nc(N)nc(-c2ccc(Oc3ccccc3)cc2)n1	i	i	i	i	51	i
Cc1ccccc1-n1c(=O)c2ccccc2n2nnnc12	i	58	i	i	i	i
Cn1nc(-c2ccccc2F)c2cc(C(=O)Nc3ccc4c(c3)OCCO4)sc21	i	i	i	i	81	52
COc1cccc2c(=O)n(CC(=O)NC3CCCC3)ccc12	i	i	i	i	i	i
CC(C)(O)C#Cc1ccc(C(=O)NCc2cccs2)s1	i	i	i	i	i	i
CCC(C)(C)n1nnnc1C(c1cc2cc(C)cc(C)c2[nH]c1=O)N1CCN(C(=O)c2ccco2)CC1 (stereo not drawn)	i	i	i	i	i	i
CCOc1ccc(NC(=O)CN2CCN(CC(=O)Nc3cc(OC)cc(OC)c3)CC2)cc1	i	i	i	i	59.0	i
O=C(c1ccc2c(=O)n3c(nc2c1)CCCCC3)N1CCN(Cc2ccccc2)CC1	i	55	i	i	73	i
O=S(=O)(c1ccc(F)c(F)c1)N1CCN(Cc2ccc3c(c2)OCO3)CC1	i	i	i	i	i	i
O=[N+]([O-])c1ccc(O)c(-c2nn[nH]n2)c1	i	70	i	i	83	i
CCN(CC)S(=O)(=O)c1cccc(NC(=O)c2cc3ccccc3o2)c1	i	i	i	i	i	i
CCC(C)NC(=O)C(Cc1ccccc1)NS(=O)(=O)c1cccc2nsnc12 (stereo not drawn)	i	i	i	i	i	i
CCCCC(=O)NCCNC(=O)c1cc(OCC(F)(F)F)ccc1OCC(F)(F)F	i	i	i	i	i	i
Cn1c2ccccc2c(=O)c2c(=O)n(C3CCCCC3)c(-c3cccs3)nc21	i	i	i	i	95	i
CN(C)S(=O)(=O)c1cccc(-c2nnc(SCc3ccc4c(c3)OCCO4)o2)c1	i	64.0	i	i	92.5	i
Cc1ccc(C(C)C)c(OCC(=O)OCc2c(C)noc2C)c1	i	i	i	i	i	i
FC(F)(F)c1nnc(-c2ccccc2)nc1Oc1ccc(Cl)cc1Cl	i	61	i	i	i	34
O=C(NC1CCCCCCC1)c1ccco1	i	i	i	i	i	i
COc1ccc(NC(=O)CN2CCN(CC(=O)Nc3ccccc3F)CC2)cc1OC	i	i	i	i	i	i
CC1CN(c2nc3ccccc3nc2C(C#N)C(=O)NCc2ccc3c(c2)OCO3)CC(C)O1 (stereo not drawn)	i	i	i	i	i	i
Cn1c(=O)n(C)c2cc([N+](=O)[O-])c(N3CCN(S(=O)(=O)c4ccc(C(C)(C)C)cc4)CC3)cc21	i	i	i	i	62	i
CCOc1ccc(NC(=O)CN2CCN(CC(=O)Nc3cccc(F)c3)CC2)cc1	i	i	i	i	i	i
CCn1cc(C2=NOC(C(=O)Nc3ccccc3C(=O)OC)C2)c(C)n1 (stereo not drawn)	i	i	2.5	i	i	i
CN(C)S(=O)(=O)c1cc(C(=O)NCCCn2ccc3ccccc32)ccc1Cl	i	i	i	i	i	i
COc1ccc(-c2c(C)n([O-])c3c([n+]2=O)CCC3)cc1OC	i	i	i	i	i	i
SMILES	PostGolgi yeast	CYP2C19 inh	CYP2C9 activ	CYP2C19 act	CYP2C9 inhib	PostGolgi ctrl
COCCNC(=O)C1CCCN(c2ncccn2)C1 (stereo not drawn)	i	i	i	i	i	i
Cc1cc(Nc2nc3ccccc3[nH]c2=O)n(-c2ccccc2)n1	i	i	i	i	63.6	i
Cc1ccc(NS(=O)(=O)c2ccccc2)c2c1CC(C)(C)O2	i	66	2	i	i	i
CC(C)Sc1nc2c(c(=O)n(C)c(=O)n2C)n1Cc1ccc(Cl)cc1	i	i	i	i	i	76.6
CCCCn1c(CN2CCN(c3ccccc3)CC2)nc2c1c(=O)n(C)c(=O)n2C	i	i	i	i	i	i
O=C(c1ccc2c(c1)OCCCO2)c1cccs1	i	74	i	i	60	i
Cc1nnc(NC(=O)CCC(=O)NCc2ccco2)s1	i	i	i	i	i	i
COC(=O)CCC(=O)NC(=S)Nc1cc(Cl)ccc1Cl	i	54	i	i	53	i
O=C(CSc1nc(O)c(Cc2ccccc2)c(=O)n1-c1ccccc1)N1CCOCC1	i	i	i	i	i	i
